Results reported in PubChem BioAssay (Tox21).
Results filed as inconclusive are left out. Entries that show only a call come without a potency. Activity calls are given as the source filed them. Calls come from the whole dose curve.

molecular target: Beta-2 adrenergic receptor (Homo sapiens) (UniProt P07550); experiment: Adrenergic beta2 receptor (ADRB2) small molecule antagonists, cell-based qHTS assay (AID 1963592); settings: CHO-ADRB2 cells, isoproterenol-stimulated cAMP HTRF ratio, 0.5 h; series mostly up to 92.4 µM; note: nearly all actives have a fitted effect of over 50% in size
Text: U.S. Tox21 Program National Center for Advancing Translational Sciences [NCATS] Division of Preclinical Innovation [DPI] U.S. Environmental Protection Agency [EPA] National Institutes of Environmental Health Sciences [NIEHS] National Toxicology Program [NTP] U.S. Food and Drug Administration [FDA] Tox21 Assay Overview: Beta adrenergic receptors (Beta-ARs) belong to the G-protein coupled receptor (GPCR) superfamily, includes three subtypes - beta1, beta2, and beta3. Beta1-AR is the predominant receptor subtype expressed in the heart, and beta2-AR is expressed in the kidney, lung, blood vessel and in the heart, and beta3 is found in the adipocytes. Beta1 and 2 ARs couple to Gs protein and elevate cyclic adenosine mono phosphate (cAMP), which activates protein kinase A and leads to the downstream signaling responsible for the physiological actions. Beta-AR agonists or antagonists are the most prescribed therapeutic agents for heart failure and asthma, and these were one of the first target receptors for the rational drug design. Tox21 10K compound library was screened using the cAMP-Gs dynamic assay (Cisbio Bioassays, Shelton, CT) to identify agonists/antagonists of the Gs-coupled human adrenergic, beta2 receptor (ADRB2) in the CHO-ADRB2 cell line (Codex BioSolutions, Inc. Gaithersburg, MD), which stably over-expresses ADRB2. The principle of cAMP-Gs dynamic assay is based on HTRF technology, which facilitates the fluorescence resonance energy transfer (FRET) between donor Europium cryptate and acceptor d2-labeled cAMP. The cAMP generated within cells competes with the red acceptor, d2-labled cAMP, for binding to the monoclonal anti-cAMP-cryptate (Europium donor). An increase in intracellular cAMP leads to the disruption of FRET signal, and the signal is inversely proportional to the cAMP concentration. Propranolol HCl (Sigma-Aldrich, St. Louis, MO) was used as a positive control in the screening.
Tox21 Assay Protocol Summary: CHO-ADRB2 cells were dispensed at 1,000/well in 4uL assay medium into white/solid 1536-well plates (Greiner Bio-One North America Inc., Monroe, NC) using a Multidrop Combi dispenser (ThermoFisher Scientific, Waltham, MA). The assay plates were incubated at 37C and 5% CO2 for an overnight (18-20hr). Then positive control and test compounds dissolved in DMSO were transferred to the assay plates at 23nL using a Pintool station (Wako, San Diego, CA). Following the compound and positive control transfer, 1uL agonist-stimulation mix containing 1nM Isoproterenol HCl, 100uM IBMX and 25uM Ro-20-1724 was added to each well of the assay plates using BioRAPTR Flying Reagent Dispenser (FRD, Beckman Coulter, Brea, CA). The assay plates were incubated at room temperature for 0.5hr. Then 2.5ul each d2-labled cAMP and anti-cAMP-cryptate solutions were added separately to each well of the assay plates using an FRD and the assay plates were incubated at room temperature for 1hr. The fluorescence signal was measured at two different wavelengths (665nm and 615nm) using an Envision plate reader (Perkin Elmer, Shelton, CT). Data were expressed as the ratio of 665 nm/615 nm.
Potency is the fitted concentration of half-maximal effect.

Beta-2 adrenergic receptor (Homo sapiens), sequence (P07550 whole entry, looked up): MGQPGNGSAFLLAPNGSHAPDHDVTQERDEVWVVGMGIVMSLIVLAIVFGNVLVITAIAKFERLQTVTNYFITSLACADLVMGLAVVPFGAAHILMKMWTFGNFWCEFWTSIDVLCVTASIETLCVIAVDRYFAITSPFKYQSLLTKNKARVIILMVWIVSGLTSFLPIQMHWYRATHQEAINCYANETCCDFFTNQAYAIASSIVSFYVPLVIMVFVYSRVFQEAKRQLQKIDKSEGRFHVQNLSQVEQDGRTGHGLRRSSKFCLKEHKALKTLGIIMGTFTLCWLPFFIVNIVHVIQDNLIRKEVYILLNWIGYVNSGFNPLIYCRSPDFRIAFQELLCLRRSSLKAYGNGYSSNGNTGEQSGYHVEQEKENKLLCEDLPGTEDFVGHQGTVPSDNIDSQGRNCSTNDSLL

| SMILES | Potency |
| --- | --- |
| N=C(N)[Se] | inactive |
| COc1ccc(/C(=C/C(=O)N2CCOCC2)c2ccc(Cl)cc2)cc1OC | inactive |
| CCOP(=S)(S)OCC | inactive |
| CCOc1nc(C(Cl)(Cl)Cl)ns1 | inactive |
| CC(=O)c1cc(C(C)(C)C)cc2c1CCC2(C)C | inactive |
| CC(C)CCCCCCCOP(=O)(Oc1ccccc1)Oc1ccccc1 | inactive |
| CCS(=O)(=O)C(C)(C)S(=O)(=O)CC | inactive |
| CCC1CCC(=O)O1 (stereo not given) | inactive |
| CCOC(=O)[C@]1(c2ccccc2)Oc2ccccc2[C@@H]1N | inactive |
| CCC/C(=N\OCC)C1=C(O)CC(CC(C)SCC)CC1=O (stereo not given) | inactive |
| C=CC(=O)OCCN(C)C | inactive |
| OCCBr | inactive |
| CC1CCCCC1NC(=O)Nc1ccccc1 (stereo not given) | inactive |
| COP(=O)(OC)SCn1c(=O)oc2cc(Cl)cnc21 | inactive |
| C[N+]1(CCC(C(N)=O)(c2ccccc2)c2ccccc2)CCCCC1 | inactive |
| ClC=C(Cl)Cl | inactive |
| C=CC[C@]1(O)CC[C@H]2[C@@H]3CCC4=CC(=O)CCC4=C3C=C[C@@]21C | inactive |
| CCC(Cl)CCl (stereo not given) | inactive |
| ClCCCN1CCN(c2cccc(Cl)c2)CC1 | inactive |
| S=C(SSC(=S)N1CCCCC1)N1CCCCC1 | inactive |

| SMILES | Potency |
| --- | --- |
| c1cc[n+]2c(c1)-c1cccc[n+]1CC2 | inactive |
| Cn1sc(Cl)cc1=O | inactive |
| CC(C)(C)c1cc([N+](=O)[O-])cc([N+](=O)[O-])c1O | inactive |
| CCC1(C2=NCCN2)Cc2ccccc2O1 (stereo not given) | inactive |
| CCN(CC)CCc1c[nH]c2ccccc12 | inactive |
| CCCN(CCC)c1c([N+](=O)[O-])cc(C(F)(F)F)cc1[N+](=O)[O-] | inactive |
| O=C(NC(=O)c1c(F)cccc1F)Nc1cc(Cl)c(F)c(Cl)c1F | inactive |
| CCN[C@@H](C)Cc1ccccc1 | inactive |
| CCOP(=O)(N=C1SCCS1)OCC | inactive |
| CC(C)C(=O)Cl | inactive |
| CNC(=O)Oc1cccc(N=CN(C)C)c1 | inactive |
| NCC1(CC(=O)O)CCCCC1 | inactive |
| COc1ccc2c(c1OC)C(=O)O[C@H]2[C@@H]1c2cc3c(cc2CCN1C)OCO3 | inactive |
| CCOP(=S)(OCC)Oc1cc(-c2ccccc2)on1 | inactive |
| O=C(NC(O)C(Cl)(Cl)Cl)NC(O)C(Cl)(Cl)Cl (stereo not given) | inactive |
| O=[N+]([O-])c1ccccc1CCl | inactive |
| C=CCC1(C(C)CC)C(=O)NC(=O)NC1=O (stereo not given) | inactive |
| C=C(C)[C@H]1CN[C@H](C(=O)O)[C@H]1CC(=O)O | inactive |
| C[N+]1(C)[C@@H]2CC[C@H]1CC(OC(=O)C(CO)c1ccccc1)C2 (stereo not given in full) | inactive |
| CC(c1ccccc1)(c1ccc(O)cc1)c1ccc(O)cc1 | 61.1 µM (active) |
